Reference: ChEMBL document CHEMBL3988442, “University of Dundee, Small-Polar-MMV Screening Library” (2021)
Screen size: about 53,000 compounds; about 900 (1.7%) showed an effect of 50% or more. The full list was thinned out, with strong results kept by preference.

tested on: Mycobacterium tuberculosis; assay: Cornell - Phenotypic assay to identify agents that inhibit growth of Mycobacterium tuberculosis; assay type: functional; set-up: scale not given: direction of the effect not stated beside the values; conditions: 10 mM as filed; unlikely as a test dose

| Structure (SMILES) | Percent Effect [%] |
| --- | --- |
| CC1CCN(Cc2ccccc2CNC(=O)C2CNC(=O)N2)CC1 (centres undefined) | -0.9762 |
| O=C(Nc1cccc(C(F)(F)F)c1)N1CCN(CCn2ccnc2)CC1 | 98.5 |
| Cc1noc(C)c1-c1cc(CCC2CN(C(=O)C(C)C)CCO2)ncn1 (centres undefined) | 37.61 |
| CCc1ccccc1NC(=O)NCc1nnc(SC)n1C | -6.778 |
| CN(CC(O)C1CC1)C(=O)Nc1cc(F)cc(Br)c1 (centres undefined) | 5.584 |
| O=C(Nc1ccnc2ccnn12)c1ccc(NC2CC2)nc1 | -11.01 |
| Cl.Fc1cccc(CN2CCC(c3cc4ncccc4cn3)CC2)c1F | 106.5 |
| Cc1cc(NC(=O)C(c2cccc(F)c2)N2CCOCC2)sn1 (centres undefined) | -15.26 |
| Cc1ncsc1-c1nnc(C2CCCN2C(=O)Cn2cccn2)o1 (centres undefined) | -1.275 |
| CC(=O)Nc1cccc(OCCNC(=O)N(C)Cc2ccco2)c1 | 2.051 |
| COC[C@@H]1CCC[C@]12CN(CCc1ccccc1)CCO2.O=C(O)C(F)(F)F | -4.553 |
| COCCNC(=O)Cn1c(-c2ccco2)cc2cccnc21 | 49.86 |
| COc1c(CC2CC(C(=O)O)=NO2)c(Br)c2c(c1OC)OCO2 (centres undefined) | 14.91 |
| Cc1ccc(CN2Cc3c(C(=O)N4CCN(C)CC4)nn(C)c3C2)s1.O=C(O)C(F)(F)F.O=C(O)C(F)(F)F.O=C(O)C(F)(F)F | -2.835 |
| COc1ccc(C2CCCN2C(=O)Nc2ccc(OC)nc2)cc1 (centres undefined) | 1.248 |
| CN(C)Cc1cnc(C2CN(C(=O)c3ccccc3Cl)CCO2)[nH]1 (centres undefined) | -0.6177 |
| CCC(C)CNc1ccc2oc(COC)nc2c1 (centres undefined) | 35.01 |
| CCC(O)c1nc2c([nH]1)CC(C)(C)CNC2=O (centres undefined) | -22.87 |
| CC(=O)N1CCCC1c1nc(CN(C)C(=O)C(C)C)cc(N(C)C)n1 (centres undefined) | 52.18 |
| CCCc1nc(C)c(C(=O)NCCN2CCN(CC)CC2)s1 | 13.14 |
| O=C(NCCC1COc2ccccc2O1)c1ccc(N2CC(O)C2)nc1 (centres undefined) | -14.99 |
| COCc1nc2cc(NCc3nc(C)cs3)ccc2o1 | 107.4 |
| O=C(c1cc(C2CC2)[nH]n1)N1CCN(Cc2ccsc2)CC1 | 6.464 |
| Cc1csc(CN2CC[C@H]3C[C@@H](c4nnc(C)[nH]4)O[C@@H]3C2)n1 | -4.039 |
| COCC(=O)N1C[C@@H](c2cccc(F)c2)[C@H]2[C@H]1CCCCCN2C(C)=O | -30.92 |
| Cc1noc(COCC(=O)Nc2ccc(Br)c(C)n2)n1 | 11.41 |
| CC(C)NC(=O)N1CCCn2cnc(CO)c2C1.O=C(O)C(F)(F)F | 25.62 |

| Structure (SMILES) | Percent Effect [%] |
| --- | --- |
| CCCn1c(C)c(CC(=O)NCC(C)O)c2c1CC(C)(C)CC2=O (centres undefined) | 21.56 |
| Fc1ccc(Nc2ccc(C3CCN(Cc4ncc[nH]4)CC3)nc2)nc1 | 12.33 |
| COc1ncc(-c2cc(NC3CCCC3)nc3[nH]ccc23)c(OC)n1 | 89.73 |
| COCCNC(=O)N1CCCC(COc2ccccc2)C1 (centres undefined) | 32.08 |
| Cc1cc(CNc2ccc3nc(C)sc3c2)no1 | 23.73 |
| O=C1CCC(=O)N1CCOc1nc(-c2ccccc2Cl)no1 | 8.319 |
| CCCC(=O)NCC(Cc1cccc(F)c1)N1CCCC1=O (centres undefined) | 2.564 |
| c1ccc(CCCN2CCCN(c3ncnc4[nH]ccc34)CC2)cc1 | 3.591 |
| CC[C@@H]1N(Cc2ccsc2)CCC[C@]12CCC(=O)N2CCOC.O=C(O)C(F)(F)F | 13.62 |
| CCc1nnc(Nc2cc(C)nc(C3CCN(c4ccncn4)C3)n2)s1 (centres undefined) | -19.2 |
| Cc1ccccc1C(C(=O)NCCSC(C)C)N(C)C (centres undefined) | 29.49 |
| Cc1ccccc1CC1(CO)CCCN(c2ncnc3sccc23)C1 (centres undefined) | 79.2 |
| Cc1cn2c(n1)CCC(NC(=O)c1[nH]nc(C)c1Br)C2 (centres undefined) | -35.87 |
| Cc1noc(CCCC(=O)NCCc2cc3ccccc3[nH]2)n1 | 55.01 |
| O=C(NCCS(=O)(=O)N1CCN(c2ncccn2)CC1)C1CC1 | -28.73 |
| CC(Cn1cccn1)NCc1csc(-c2ccc3c(c2)OCO3)n1 (centres undefined) | 59.29 |
| CC1(C(=O)NCCCOc2ccccc2F)CC(=O)N2C=CC=CC2=N1 (centres undefined) | 24.68 |
| Cc1c(S(=O)(=O)NCC(C)C)cnn1C | -2.001 |
| CCc1ccc(-c2cc(C(F)(F)F)nc(N3CCC(N)CC3)n2)cc1 | 105.7 |
| COCC(=O)N1Cc2nc3c(C)c(-c4cccs4)nn3c(O)c2C1 | 3.993 |
| Fc1ccccc1CN1CCCN(c2ncnc3[nH]ccc23)CC1 | 14.79 |
| Cc1noc(C)c1CNC(=O)Nc1ccc(N2CCOC(C)C2)cc1 (centres undefined) | 103.9 |
| CC(C)NC(=O)C(NC(=O)N1CCN(c2ccc(Cl)cc2)CC1)C(C)C (centres undefined) | 76.86 |
| Cc1cc2c(cc1Cl)C=CC1(CCN(CC(=O)N3CCCC3)CC1)O2 | 63.41 |
| CC(NC(=O)N1CCN(c2ccc(Cl)cc2)CC1)C(=O)N1CCSCC1 (centres undefined) | 21.43 |
| CC(C)c1cc(=O)[nH]c(C(C)(C)N)n1.Cl | 8.844 |
| CN1C(=O)[C@H]2CC[C@@H]1CN(c1ncnc3ccsc13)C2 | 26.9 |
